Data taken from PubChem BioAssay AID1159580 (chemical genetic matrix, 2015).
Values joined by “and” are separate entries in the source; they are usually repeats but may differ in a detail not shown here. Equal values may be shown once. About 2,000 (36%) of roughly 5,500 compounds were called active. Another 18% or so got no clear call; they are omitted. No stated cut-off is given here; in the data, active means normalized growth mostly below about 0.91 (no sharp cut-off); inconclusive means no clear call, values can overlap the other calls; inactive means mostly above about 0.92. The list shows a part of the results.

Experiment: chemical genetic growth profiling, strain panel (AID 1159580);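 further: tested at 20 µM; growth read once vehicle control cultures reached saturation at 30 °C; 1 = growth at the plate median or of vehicle wells; lower values mean less growth of the strain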
Conditions: S. cerevisiae deletion strains, growth OD

Measured: normalized growth

CC(CCC(=O)O)[C@H]1CCC2C3C[C@H](O)[C@@H]4C[C@H](O)CC[C@]4(C)C3CC[C@@]21C (stereo partly specified)
inactive: locus YAL021C, strain ccr4, hits give low values 0.977 | locus YAL026C, strain drs2, hits give low values 1.01 | locus YAL030W, strain snc1, hits give low values 0.984 | locus YBL061C, strain skt5, hits give low values 0.989 | locus YBR009C, strain hhf1, hits give low values 0.97 | locus YBR021W, strain FUR4, hits give low values 1.01 | locus YBR023C, strain chs3, hits give low values 0.982 | locus YBR171W, strain sec66, hits give low values 0.996 | locus YBR229C, strain ROT2, hits give low values 1.02 | locus YBR231C, strain swc5, hits give low values 1.01 | locus YBR279W, strain paf1, hits give low values 1 | locus YCL011C, strain gbp2, hits give low values 0.97 | locus YCL016C, strain dcc1, hits give low values 0.96 | locus YCL029C, strain bik1, hits give low values 1.04 | locus YCL069W, strain vba3, hits give low values 0.985 | locus YCR088W, strain abp1, hits give low values 0.993 | locus YDL005C, strain med2, hits give low values 0.973 | locus YDL035C, strain GPR1, hits give low values 1.04 | locus YDL040C, strain nat1, hits give low values 0.986 | locus YDL074C, strain BRE1, hits give low values 1.04 | locus YDL101C, strain DUN1, hits give low values 1.02 | locus YDL185W, strain tfp1, hits give low values 1.03 | locus YDL192W, strain arf1, hits give low values 1.04 | locus YDR001C, strain nth1, hits give low values 0.976 | locus YDR069C, strain doa4, hits give low values 0.983 | locus YDR101C, strain arx1, hits give low values 1.04 | locus YDR137W, strain rgp1, hits give low values 0.957 | locus YDR159W, strain sac3, hits give low values 1.05 | locus YDR162C, strain NBP2, hits give low values 1.01 | locus YDR195W, strain ref2 0.957 | locus YDR297W, strain sur2, hits give low values 0.988 | locus YDR318W, strain mcm21, hits give low values 1.02 | locus YDR334W, strain swr1, hits give low values 0.99 | locus YDR335W, strain msn5, hits give low values 0.979 | locus YDR388W, hits give low values 1.02 | locus YDR392W, strain spt3, hits give low values 0.88 | locus YDR502C, strain sam2, hits give low values 1.04 | locus YEL003W, strain gim4, hits give low values 1.01 | locus YEL037C, strain rad23, hits give low values 0.985 | locus YEL061C, strain CIN8 (second series), hits give low values 0.987 | locus YEL061C, strain CIN8, hits give low values 1.02 | locus YER015W, strain faa2, hits give low values 0.987 | locus YER016W, strain bim1, hits give low values 0.981 | locus YER110C, hits give low values 1.03 | locus YER111C, strain swi4, hits give low values 0.974 | locus YER155C, strain BEM2 (second series), hits give low values 1 | locus YER155C, strain BEM2, hits give low values 1.02 | locus YER167W, strain BCK2, hits give low values 1.04 | locus YFR010W, strain ubp6, hits give low values 1.01 | locus YGL078C, strain dbp3, hits give low values 1.02 | locus YGL086W, strain mad1, hits give low values 1.04 | locus YGL167C, strain pmr1, hits give low values 0.957 | locus YGL173C, strain kem1, hits give low values 1 | locus YGL227W, strain vid30, hits give low values 0.994 | locus YGL240W, strain doc1, hits give low values 1.02 | locus YGL248W, strain PDE1, hits give low values 1.02 | locus YGL253W, strain hxk2, hits give low values 1.02 | locus YGR135W, strain pre9, hits give low values 1.05 | locus YGR252W, strain gcn5, hits give low values 1 | locus YHR013C, strain ard1, hits give low values 0.935 | locus YHR027C, strain rpn1, hits give low values 0.965 | locus YHR030C, strain SLT2, hits give low values 1.02 and 1.06 | locus YHR079C, strain IRE1 (second series), hits give low values 1.02 | locus YHR079C, strain IRE1, hits give low values 1.04 | locus YHR094C, strain hxt1, hits give low values 1.02 | locus YHR129C, strain ARP1, hits give low values 1.03 | locus YHR142W, strain chs7, hits give low values 0.958 | locus YHR200W, strain rpn10, hits give low values 1.03 | locus YIL066C, strain RNR3, hits give low values 1 | locus YIL073C, strain SPO22, hits give low values 1.1 | locus YIL125W, strain kgd1, hits give low values 1.03 | locus YIR030C, strain dcg1, hits give low values 1.02 | locus YJL092W, strain hpr5, hits give low values 0.99 | locus YJL095W, strain BCK1 (second series), hits give low values 0.99 | locus YJL095W, strain BCK1, hits give low values 1.08 and 1.04 | locus YJL115W, strain asf1, hits give low values 0.977 | locus YJL129C, strain trk1, hits give low values 0.979 | locus YJL134W, strain LCB3, hits give low values 1.03 | locus YJL154C, strain vps35, hits give low values 0.987 | locus YJL164C, strain tpk1, hits give low values 0.95 | locus YJL166W, strain qcr8, hits give low values 1 | locus YJL168C, strain set2, hits give low values 1.03 | locus YJL187C, strain SWE1 (second series), hits give low values 1.06 | locus YJL187C, strain SWE1, hits give low values 0.993 | locus YJR043C, strain POL32, hits give low values 1.04 | locus YJR066W, strain TOR1, hits give low values 1 | locus YKL009W, strain mrt4, hits give low values 0.994 | locus YKL068W, hits give low values 1.01 | locus YKL085W, strain MDH1 (second series), hits give low values 1.02 | locus YKL085W, strain MDH1, hits give low values 1.02 | locus YKL160W, strain elf1, hits give low values 0.948 | locus YKL190W, strain CNB1, hits give low values 1.07 | locus YKR001C, strain vps1, hits give low values 1.06 | locus YKR026C, strain gcn3, hits give low values 0.996 | locus YKR091W, strain srl3, hits give low values 0.973 | locus YLL001W, strain dnm1, hits give low values 0.932 | locus YLL026W, hits give low values 0.986 | locus YLL041C, strain sdh2, hits give low values 0.984 | locus YLR027C, strain aat2, hits give low values 1 | locus YLR039C, strain RIC1, hits give low values 1.08 | locus YLR058C, strain SHM2, hits give low values 1.02 | locus YLR102C, strain apc9, hits give low values 1.03 | locus YLR113W, strain HOG1, hits give low values 1.02 | locus YLR221C, strain rsa3, hits give low values 1.03 | locus YLR258W, strain gsy2, hits give low values 0.962 | locus YLR262C, strain YPT6 (second series), hits give low values 0.984 | locus YLR262C, strain YPT6, hits give low values 1.17 | locus YLR268W, strain sec22, hits give low values 1.06 | locus YLR320W, strain mms22, hits give low values 1.02 | locus YLR330W, strain CHS5, hits give low values 1.06 | locus YLR342W, strain FKS1 (second series), hits give low values 1.04 | locus YLR342W, strain FKS1, hits give low values 0.989 | locus YLR357W, strain rsc2, hits give low values 1 | locus YLR370C, strain arc18, hits give low values 0.981 | locus YLR371W, strain rom2, hits give low values 1.03 | locus YLR384C, strain iki3, hits give low values 0.964 | locus YLR418C, strain cdc73, hits give low values 1.05 | locus YML016C, strain PPZ1, hits give low values 1.02 | locus YML032C, strain rad52, hits give low values 1.01 | locus YML120C, strain ndi1, hits give low values 0.96 | locus YML124C, strain tub3, hits give low values 1.02 | locus YMR058W, strain fet3, hits give low values 0.997 | locus YMR078C, strain ctf18, hits give low values 1.03 | locus YMR125W, strain sto1, hits give low values 0.978 | locus YMR129W, hits give low values 1.02 | locus YMR205C, strain PFK2, hits give low values 0.993 | locus YMR223W, strain ubp8, hits give low values 1.03 | locus YMR231W, strain pep5, hits give low values 0.993 | locus YMR263W, strain SAP30, hits give low values 1.04 | locus YMR307W, strain GAS1, hits give low values 1.1 | locus YNL067W, strain RPL9B, hits give low values 1.09 | locus YNL071W, strain lat1, hits give low values 0.991 | locus YNL183C, strain NPR1, hits give low values 0.999 | locus YNL209W, strain ssb2, hits give low values 0.978 | locus YNL233W, strain BNI4, hits give low values 1.08 | locus YNL248C, strain rpa49, hits give low values 1.03 | locus YNL250W, strain rad50, hits give low values 1.03 | locus YNL271C, strain bni1, hits give low values 1.02 | locus YNL298W, strain CLA4, hits give low values 1 | locus YNL307C, strain MCK1, hits give low values 1.03 | locus YNL322C, strain KRE1 (second series), hits give low values 0.982 | locus YNR049C, strain mso1, hits give low values 0.989 | locus YNR052C, strain pop2, hits give low values 1.02 | locus YOL012C, strain htz1 0.914 | locus YOL147C, strain pex11, hits give low values 1.03 | locus YOR001W, strain rrp6, hits give low values 1.02 | locus YOR061W, strain CKA2, hits give low values 1.02 | locus YOR069W, strain VPS5, hits give low values 1.02 | locus YOR070C, strain gyp1, hits give low values 1.01 | locus YOR080W, strain dia2, hits give low values 0.995 | locus YOR083W, strain WHI5, hits give low values 0.948 | locus YOR106W, strain vam3, hits give low values 0.909 | locus YOR136W, strain idh2, hits give low values 1.04 | locus YOR144C, strain elg1, hits give low values 1.02 | locus YOR184W, strain ser1, hits give low values 1.04 | locus YOR231W, strain MKK1, hits give low values 1.07 | locus YOR265W, strain rbl2, hits give low values 0.983 | locus YOR270C, strain vph1, hits give low values 0.982 | locus YOR290C, strain snf2, hits give low values 0.927 | locus YOR316C, strain cot1, hits give low values 1.02 | locus YPL051W, strain arl3, hits give low values 0.954 | locus YPL055C, strain LGE1, hits give low values 1.06 | locus YPL078C, strain atp4, hits give low values 0.936 | locus YPL106C, strain sse1, hits give low values 0.978 | locus YPL240C, strain hsp82, hits give low values 0.991 | locus YPL256C, strain CLN2, hits give low values 1.04 | locus YPR119W, strain clb2, hits give low values 1.02 | locus YPR141C, strain kar3, hits give low values 1.03 | locus YPR163C, strain tif3, hits give low values 1.03 | locus YPR167C, strain met16, hits give low values 1.02 | strain wtn01, hits give low values 1.05
